Reference: PubChem BioAssay AID1209 (Sanford-Burnham Center for Chemical Genomics, 2008)
In all, about 190,000 compounds went through this assay and about 810 (0.43%) were called active. No stated cut-off is given here; in the data, active means inhibition above about 50%; inactive means the rest. Only a selection was taken, and actives are over-represented in it overall.

The compounds below were run against Mannose-6-phosphate isomerase (Homo sapiens) (UniProt P34949) (assay: inhibitors of human PMI, primary screen, biochemical, fluorescence intensity, coupled assay (AID 1209;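 further: plate controls were DMSO vehicle for no effect and wells lacking substrate for full effect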)). Details: purified PMI enzyme, at 20 µM, active compounds read high.
Mannose-6-phosphate isomerase (Homo sapiens), sequence (P34949 whole entry, looked up): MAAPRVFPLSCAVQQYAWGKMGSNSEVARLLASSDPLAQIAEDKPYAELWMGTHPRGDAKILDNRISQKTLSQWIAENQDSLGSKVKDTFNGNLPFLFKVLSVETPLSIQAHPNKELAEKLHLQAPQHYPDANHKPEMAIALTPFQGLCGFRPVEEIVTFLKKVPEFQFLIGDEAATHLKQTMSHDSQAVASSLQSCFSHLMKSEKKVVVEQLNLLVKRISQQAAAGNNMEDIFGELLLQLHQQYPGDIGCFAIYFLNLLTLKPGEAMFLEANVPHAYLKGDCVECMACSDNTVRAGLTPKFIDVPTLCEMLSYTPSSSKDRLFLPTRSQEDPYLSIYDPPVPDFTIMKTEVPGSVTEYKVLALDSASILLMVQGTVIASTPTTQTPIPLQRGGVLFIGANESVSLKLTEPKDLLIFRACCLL

inhibition, active:
COC(=O)c1sc(=S)n(-c2cccc(Cl)c2)c1N 75.9%
COc1ccc(C2CC(=O)N3CN(Cc4ccco4)CSC3=C2C#N)cc1 (configuration not stated) 59.1%
Cc1ccc2[nH]c(=O)c(C(c3nnnn3C3CCCC3)N3CCCc4ccccc43)cc2c1 (configuration not stated) 57.3%
C=C1N(C)c2cc([N+](=O)[O-])c(N)cc2C1(C)C 94%
CCOC(=O)c1c(-c2ccccc2)cn2ccccc12 53.7%
Cc1sc(NC(=O)COc2ccccc2)c(C#N)c1C 58.3%
CCOc1cccc(CNc2ccc(O)cc2)c1OCc1ccc(Cl)cc1 53.9%

inhibition, inactive:
CC1(C)Cc2c(sc(N)c2C#N)C(C)(C)N1 11.6%
COc1ccc(N2CCC(CNC(=S)Nc3cccc(C)c3)C2)cc1 (configuration not stated) 44.7%
COC(=O)c1c(C(=O)OC)c2cc(C(=O)c3ccccc3)ccn2c1Cl -15.3%
COc1ccccc1NS(=O)(=O)c1cc(NC(=O)C(C)C)ccc1N1CCCCC1 41.2%
COC(=O)C(C(C)=O)C1=C/C(=N\S(=O)(=O)c2ccc(C)cc2)c2ccccc2C1=O (configuration not stated) 22.1%
O=C(c1ccco1)N1CCN(c2nc(-c3ccc(F)cc3)cs2)CC1 5.4%
COc1cccc(CNCCN2CCOCC2)c1OC 0.5%
CC1C(=O)Nc2ccccc2N1C(=O)C1CC1 (configuration not stated) -18%
COCCNC(=S)NCCc1ccc(Cl)cc1Cl -1.5%
CCOC(=O)N1CCN(Cc2ccccn2)CC1 3.7%
C=CCn1c(SCC)nc2sc3c(c2c1=O)CCc1ccccc1-3 7.8%
CCOc1ccccc1-n1c(SCC(=O)NC2CCCC2)nnc1-c1ccoc1C 17.9%
O=C(CCc1nnc(C2CCCCC2)o1)NCc1ccc(F)c(F)c1 -5.7%
Cc1ccccc1N=Cc1c(O)n(-c2nccs2)c(=O)c2ccccc12 0.5%
CN(C)/C=C1\C(=O)N(c2ccc([N+](=O)[O-])cc2)N=C1c1ccccc1 24.5%
CN(C)C(=O)c1nc2ccccc2s1 4.6%
O=C(Nc1nc(-c2ccc(Oc3ccccc3)cc2)cs1)C1=COCCO1 19.1%
O=c1cc(-c2ccc(O)c(O)c2)oc2cc(O)c(C3OC(CO)C(O)C(O)C3O)c(O)c12 (configuration not stated) 45.4%
CCOC(=O)CN1CCc2c(C)nc3c(-c4ccc(OC)c(OC)c4)cnn3c21 20.1%
CC1(C)NC(=O)N(CCOCCOc2ccccc2-c2ccccc2)C1=O -2.9%
